This note sets out measurements from ChEMBL document CHEMBL3988442, “University of Dundee, Small-Polar-MMV Screening Library” (2021).

For some of these results: Potency and affinity values are given separately.

Common to all, as to set-up: scale not given: direction of the effect not stated beside the values
The target in assay [1] is Protein translocase subunit SecA (Escherichia coli (strain K12)) (UniProt P10408). Nature of the assay: Assay to Identify E. coli SecA ATPase Inhibitors. In kind it is functional. The following applies: 30 µM.
Protein translocase subunit SecA (Escherichia coli (strain K12)), sequence (P10408 whole entry): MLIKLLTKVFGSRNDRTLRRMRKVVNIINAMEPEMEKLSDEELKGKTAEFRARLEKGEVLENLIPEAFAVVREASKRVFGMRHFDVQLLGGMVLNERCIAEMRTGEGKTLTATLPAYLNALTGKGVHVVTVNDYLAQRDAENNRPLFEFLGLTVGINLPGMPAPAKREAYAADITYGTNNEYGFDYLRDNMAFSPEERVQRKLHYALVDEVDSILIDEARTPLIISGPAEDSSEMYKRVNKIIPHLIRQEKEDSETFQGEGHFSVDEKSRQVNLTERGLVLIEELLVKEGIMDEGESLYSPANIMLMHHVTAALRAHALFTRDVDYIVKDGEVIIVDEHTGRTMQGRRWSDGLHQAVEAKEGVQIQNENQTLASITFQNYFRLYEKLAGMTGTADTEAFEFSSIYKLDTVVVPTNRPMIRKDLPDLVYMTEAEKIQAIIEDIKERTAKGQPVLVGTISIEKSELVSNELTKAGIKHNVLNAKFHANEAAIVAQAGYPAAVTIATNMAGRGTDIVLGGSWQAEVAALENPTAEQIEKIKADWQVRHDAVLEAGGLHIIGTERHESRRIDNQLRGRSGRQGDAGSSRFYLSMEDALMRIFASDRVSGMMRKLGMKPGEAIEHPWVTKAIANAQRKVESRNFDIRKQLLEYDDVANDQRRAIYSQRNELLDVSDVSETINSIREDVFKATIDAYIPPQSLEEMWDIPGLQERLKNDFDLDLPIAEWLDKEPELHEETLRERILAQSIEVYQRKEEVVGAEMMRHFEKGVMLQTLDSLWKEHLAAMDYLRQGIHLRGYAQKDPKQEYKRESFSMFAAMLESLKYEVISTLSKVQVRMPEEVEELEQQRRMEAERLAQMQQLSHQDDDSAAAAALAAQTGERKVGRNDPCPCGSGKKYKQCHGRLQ
Assay [2] concerns the target T1, Ubiquitin-activating enzyme e1, putative (Leishmania donovani (strain BPK282A1)) (UniProt E9BSI1).
T1 sequence (whole entry): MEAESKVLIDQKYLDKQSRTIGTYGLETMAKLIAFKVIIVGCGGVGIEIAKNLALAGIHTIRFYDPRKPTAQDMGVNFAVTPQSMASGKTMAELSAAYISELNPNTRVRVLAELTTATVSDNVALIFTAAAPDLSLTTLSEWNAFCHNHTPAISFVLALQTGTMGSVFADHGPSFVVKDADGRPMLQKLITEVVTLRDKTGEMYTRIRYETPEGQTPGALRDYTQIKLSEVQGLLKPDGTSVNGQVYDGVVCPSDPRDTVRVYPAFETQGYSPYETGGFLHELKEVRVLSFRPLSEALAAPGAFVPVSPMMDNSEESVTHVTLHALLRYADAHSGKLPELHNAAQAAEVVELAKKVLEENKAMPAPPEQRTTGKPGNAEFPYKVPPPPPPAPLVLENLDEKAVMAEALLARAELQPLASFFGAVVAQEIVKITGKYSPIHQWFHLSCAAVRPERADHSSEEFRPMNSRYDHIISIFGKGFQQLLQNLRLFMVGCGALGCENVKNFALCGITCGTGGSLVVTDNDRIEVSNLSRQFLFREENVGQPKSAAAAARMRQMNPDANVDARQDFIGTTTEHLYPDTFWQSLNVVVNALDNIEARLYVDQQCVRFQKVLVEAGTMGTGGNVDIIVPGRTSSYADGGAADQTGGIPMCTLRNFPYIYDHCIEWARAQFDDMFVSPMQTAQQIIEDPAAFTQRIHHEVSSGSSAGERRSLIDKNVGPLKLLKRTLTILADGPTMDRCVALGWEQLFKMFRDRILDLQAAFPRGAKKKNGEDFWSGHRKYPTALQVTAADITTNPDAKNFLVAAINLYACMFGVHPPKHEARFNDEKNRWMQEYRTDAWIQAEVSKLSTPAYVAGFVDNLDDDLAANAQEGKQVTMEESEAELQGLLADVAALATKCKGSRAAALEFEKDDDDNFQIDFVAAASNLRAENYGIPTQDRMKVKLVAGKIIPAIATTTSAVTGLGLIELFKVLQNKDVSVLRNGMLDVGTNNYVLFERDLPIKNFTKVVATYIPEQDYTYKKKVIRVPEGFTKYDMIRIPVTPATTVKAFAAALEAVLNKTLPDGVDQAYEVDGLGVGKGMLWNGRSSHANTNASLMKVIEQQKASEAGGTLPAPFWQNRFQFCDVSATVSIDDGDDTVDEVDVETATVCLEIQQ
As to the kind of experiment: Leishmania donovani Ubiquitin Activating Enzyme (LdE1). The following applies: 30 µM. It is filed as functional.

The target of assay [3] is AMP-activated protein kinase, AMPK (Homo sapiens) (UniProt P54646+O43741+P54619+Q9UGJ0+Q9Y478+Q13131+Q9UGI9). As to the kind of experiment: AMP-dependent Kinase enzyme assay. An in vitro enzyme assay that detects ADP turnover that is directly proportional to AMPK activity. This uses naive AMPK that is activated during the assay with MK-8722. It is filed as functional. The following applies: 30 µM.

Assay [4] has as its target Sialic acid-binding Ig-like lectin 9 (Homo sapiens) (UniProt Q9Y336). As to the kind of experiment: Hs-Siglec9 ALPHAscreen SOP 20170721. To be noted: 10 µM.
A further assay deals with Trypanosoma cruzi. As to the kind of experiment: Trypanosoma cruzi phosphomannomutase and mannose-1-phosphate guanylyltransferase assay. In kind it is functional. To be noted: 10 µM.
The target in assay [5] is T2, Arginase-2, mitochondrial (Homo sapiens) (UniProt P78540).
T2 sequence (whole entry): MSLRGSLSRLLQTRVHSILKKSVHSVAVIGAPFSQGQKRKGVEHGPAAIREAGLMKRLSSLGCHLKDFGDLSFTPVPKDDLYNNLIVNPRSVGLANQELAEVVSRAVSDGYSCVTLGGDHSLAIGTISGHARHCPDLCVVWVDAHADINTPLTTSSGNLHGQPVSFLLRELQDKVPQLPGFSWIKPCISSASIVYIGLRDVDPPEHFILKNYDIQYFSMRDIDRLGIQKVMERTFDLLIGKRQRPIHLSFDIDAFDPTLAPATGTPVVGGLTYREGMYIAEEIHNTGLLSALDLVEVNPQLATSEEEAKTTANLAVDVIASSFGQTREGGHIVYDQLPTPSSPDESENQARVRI
As to the kind of experiment: in vitro enzyme assay to detect the production of urea directly proportional to the activity of Arginase II. Also: in the data most compounds retested in dose-response had high values. In kind it is functional. The following applies: 33.3 µM.

Assay [6] addresses T3, Proteasome subunit beta (Trypanosoma cruzi) (UniProt O96673).
T3 sequence (whole entry): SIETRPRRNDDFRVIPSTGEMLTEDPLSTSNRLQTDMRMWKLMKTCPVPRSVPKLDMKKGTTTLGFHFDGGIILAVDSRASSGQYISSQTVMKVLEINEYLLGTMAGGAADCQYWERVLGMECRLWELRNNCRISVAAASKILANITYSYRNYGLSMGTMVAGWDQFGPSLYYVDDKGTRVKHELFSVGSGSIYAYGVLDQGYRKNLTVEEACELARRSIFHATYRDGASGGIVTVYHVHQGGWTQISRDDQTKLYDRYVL
As to the kind of experiment: Trypanosoma cruzi proteasome chymotrypsin-like activity (TcProtChymo) assay. Also: in the data most compounds retested in dose-response had high values. It is filed as functional. To be noted: 9.37 µM.

The species named for a further assay is Homo sapiens. As to the kind of experiment: To identify inhibition of the IFN signalling (Jak-Stat) pathway via expression of an eGFP reporter gene under the control of an IFN-stimulated response element (ISRE) containing MxA promoter. In kind it is functional. To be noted: 30 µM.
The target of assay [7] is T4, Tyrosyl-tRNA synthetase, putative (Trypanosoma cruzi (strain CL Brener)) (UniProt Q4DSP6).
T4 sequence (whole entry): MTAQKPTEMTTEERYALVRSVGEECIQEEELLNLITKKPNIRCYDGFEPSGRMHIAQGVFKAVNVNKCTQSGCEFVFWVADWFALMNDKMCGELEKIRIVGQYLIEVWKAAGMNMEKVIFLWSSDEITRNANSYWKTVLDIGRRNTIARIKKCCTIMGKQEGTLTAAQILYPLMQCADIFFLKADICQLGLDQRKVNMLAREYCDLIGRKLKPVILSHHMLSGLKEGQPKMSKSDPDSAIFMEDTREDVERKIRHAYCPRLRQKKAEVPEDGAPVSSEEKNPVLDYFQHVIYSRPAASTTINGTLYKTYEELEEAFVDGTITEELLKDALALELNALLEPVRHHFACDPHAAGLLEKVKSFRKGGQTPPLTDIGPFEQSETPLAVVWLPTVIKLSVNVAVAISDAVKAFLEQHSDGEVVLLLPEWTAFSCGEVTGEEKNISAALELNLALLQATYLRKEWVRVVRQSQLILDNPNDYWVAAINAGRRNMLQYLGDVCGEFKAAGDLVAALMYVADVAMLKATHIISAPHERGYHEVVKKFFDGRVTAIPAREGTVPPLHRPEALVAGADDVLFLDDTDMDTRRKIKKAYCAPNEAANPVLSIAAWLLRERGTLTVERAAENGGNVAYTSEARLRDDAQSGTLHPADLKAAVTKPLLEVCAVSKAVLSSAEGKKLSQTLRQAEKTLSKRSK
As to the kind of experiment: Trypanosoma cruzi tyrosyl tRNA synthetase (TcYRS) _High Tyrosine SOP. Also: in the data most compounds retested in dose-response had high values. In kind it is functional. To be noted: 30 µM.

Assay [8] deals with T4, Tyrosyl-tRNA synthetase, putative (Trypanosoma cruzi (strain CL Brener)). Nature of the assay: Trypanosoma cruzi tyrosyl tRNA synthetase (TcYRS) SOP. In kind it is functional. To be noted: 30 µM.
The target of assay [9] is Chromo domain-containing protein 1 (Saccharomyces cerevisiae (strain ATCC 204508 / S288c) (Baker's yeast)) (UniProt P32657). As to the kind of experiment: ScCHD-1 Enzyme Inhibition Assay. Also: in the data most compounds retested in dose-response had high values. It is filed as functional. To be noted: 30 µM.
Chromo domain-containing protein 1 (Saccharomyces cerevisiae (strain ATCC 204508 / S288c) (Baker's yeast)), sequence (P32657 whole entry, the tested form may be a part): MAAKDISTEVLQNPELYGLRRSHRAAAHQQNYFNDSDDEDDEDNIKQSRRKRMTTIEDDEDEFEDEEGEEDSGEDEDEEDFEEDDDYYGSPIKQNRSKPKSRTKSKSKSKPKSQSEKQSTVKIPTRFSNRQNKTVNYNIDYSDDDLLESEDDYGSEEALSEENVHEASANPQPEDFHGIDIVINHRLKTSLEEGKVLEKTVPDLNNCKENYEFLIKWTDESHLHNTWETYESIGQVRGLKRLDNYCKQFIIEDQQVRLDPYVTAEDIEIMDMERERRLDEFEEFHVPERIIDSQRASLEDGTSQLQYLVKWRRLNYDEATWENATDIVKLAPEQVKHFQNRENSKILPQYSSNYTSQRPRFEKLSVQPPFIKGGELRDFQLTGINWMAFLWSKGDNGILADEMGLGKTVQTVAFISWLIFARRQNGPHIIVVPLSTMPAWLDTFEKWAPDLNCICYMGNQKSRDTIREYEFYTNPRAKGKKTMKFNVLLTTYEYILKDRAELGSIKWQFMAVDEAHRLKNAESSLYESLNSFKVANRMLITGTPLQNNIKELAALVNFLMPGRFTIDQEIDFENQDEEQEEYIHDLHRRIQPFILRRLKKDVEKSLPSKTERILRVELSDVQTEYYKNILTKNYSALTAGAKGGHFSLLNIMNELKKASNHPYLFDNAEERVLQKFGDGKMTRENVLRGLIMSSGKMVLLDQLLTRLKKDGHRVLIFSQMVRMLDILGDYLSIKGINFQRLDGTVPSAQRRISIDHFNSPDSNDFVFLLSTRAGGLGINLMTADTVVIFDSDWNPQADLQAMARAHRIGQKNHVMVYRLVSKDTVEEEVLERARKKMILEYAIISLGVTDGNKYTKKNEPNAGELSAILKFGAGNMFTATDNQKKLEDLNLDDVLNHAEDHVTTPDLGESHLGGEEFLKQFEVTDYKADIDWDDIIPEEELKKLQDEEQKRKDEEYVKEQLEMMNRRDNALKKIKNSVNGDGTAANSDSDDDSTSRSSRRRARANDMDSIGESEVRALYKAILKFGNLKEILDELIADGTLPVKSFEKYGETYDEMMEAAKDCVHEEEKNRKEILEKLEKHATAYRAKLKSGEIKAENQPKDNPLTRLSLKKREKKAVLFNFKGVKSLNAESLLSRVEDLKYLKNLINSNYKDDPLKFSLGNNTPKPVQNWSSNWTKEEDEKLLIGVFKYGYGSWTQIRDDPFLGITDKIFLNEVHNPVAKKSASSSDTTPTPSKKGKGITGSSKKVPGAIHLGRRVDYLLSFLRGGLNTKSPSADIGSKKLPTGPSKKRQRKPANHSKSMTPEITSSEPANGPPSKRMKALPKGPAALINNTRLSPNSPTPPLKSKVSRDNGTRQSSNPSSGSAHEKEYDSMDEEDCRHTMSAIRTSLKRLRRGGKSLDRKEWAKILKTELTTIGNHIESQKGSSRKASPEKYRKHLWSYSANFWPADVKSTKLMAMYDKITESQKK

Sialic acid-binding Ig-like lectin 9 (Homo sapiens), sequence (Q9Y336 whole entry): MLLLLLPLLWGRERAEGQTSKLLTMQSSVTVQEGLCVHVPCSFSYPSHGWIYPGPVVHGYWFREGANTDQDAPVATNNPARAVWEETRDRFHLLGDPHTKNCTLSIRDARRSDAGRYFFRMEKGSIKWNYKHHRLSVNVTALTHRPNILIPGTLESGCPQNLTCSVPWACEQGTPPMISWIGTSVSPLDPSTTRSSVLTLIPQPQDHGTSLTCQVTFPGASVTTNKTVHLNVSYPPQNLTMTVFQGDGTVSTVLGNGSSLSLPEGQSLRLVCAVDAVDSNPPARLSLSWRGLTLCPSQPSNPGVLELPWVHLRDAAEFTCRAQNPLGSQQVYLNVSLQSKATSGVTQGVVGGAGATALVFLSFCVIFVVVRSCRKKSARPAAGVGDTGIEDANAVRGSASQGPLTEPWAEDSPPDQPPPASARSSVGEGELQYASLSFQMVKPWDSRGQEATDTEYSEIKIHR

Consider `COc1ccccc1CC(=O)NS(=O)(=O)c1cncc(Br)c1`, for which the Percent Effect in assay [1] was -4.15%; in assay [2] it was 2.6%; in assay [3], 4.69%; in assay [4], -5.24%; in the assay with Trypanosoma cruzi it was -1.87%; in assay [5] it was 2.13%. Besides, the Percent Effect in assay [6] was 1.35%; in the assay filed under Homo sapiens it was 21.7%; in assay [7], -4.85%; in assay [8], -4.88%; in assay [9] it was -7.14%.

Take `COCC1CN(Cc2ccc(C)o2)Cc2cn(C)nc21` (stereo unspecified): the Percent Effect in assay [1] is -1.58%; in assay [2], 10.7%; in assay [3], -0.404%; in [4], 16.5%; in the assay on Trypanosoma cruzi it was -0.965%; in [5] it was -18.5%. Moreover, the Percent Effect in assay [6] is 5.13%; in the assay listed under Homo sapiens, -4.89%; in [7], 10.4%; in assay [8], 20%; in assay [9], -7.5%.

Take `COc1c(CNC2CCOc3ccccc32)c(C(C)C)nn1C` (stereo unspecified): the Percent Effect in assay [1] was -0.153%; in [2], -48.6%; in assay [3] it was -2.39%; in [4] it was 7.95%; in the assay on Trypanosoma cruzi, 1.58%; in assay [5], 0.924%. Besides, the Percent Effect in [6] was 3.95%; in the assay filed under Homo sapiens, 0.812%; in assay [7], 7.92%; in [8] it was 18.3%; in [9], -6.55%.

In the case of `CC(Cn1cccn1)NC(=O)NCCc1ccc(Cl)s1` (stereo unspecified), the Percent Effect was -0.239% in [1]; 22.8% in assay [2]; 0.135% in [3]; -8.1% in [4]; -0.283% in the assay on Trypanosoma cruzi; 1.52% in assay [5]. Besides, the Percent Effect in [6] is 9.75%; in the assay filed under Homo sapiens it was 5.52%; in assay [7], 3.45%; in [8] it was 16.5%; in assay [9], -2.95%.

For `COc1ccc(NC(C)C(=O)N2CCN(Cc3ccccc3)CC2)cn1` (stereo unspecified), the Percent Effect in [1] was -0.598%; in [2], -2.74%; in assay [3], -258%; in assay [4] it was -6.68%; with Trypanosoma cruzi, -0.783%; in [5], 3.18%. In addition, the Percent Effect in assay [6] was -6.21%; in the assay filed under Homo sapiens, 4.99%; in [7], 1.07%; in [8] it was 0%; in assay [9], -0.618%.

Regarding `CNS(=O)(=O)Cc1ccc(CNC(=O)Nc2cn[nH]c2)cc1`, the Percent Effect was -5.68% in [1]; 20.2% in [2]; 6.15% in assay [3]; -12.1% in assay [4]; -3.68% with Trypanosoma cruzi; 1.52% in assay [5]. The Percent Effect in assay [6] was 8.11%; in the assay filed under Homo sapiens, 18.9%; in assay [7], 2.46%; in [8], 13.9%; in [9] it was -0.403%.

Consider `CC(=O)N1CCCC1c1nnc2n1CCCCC2` (stereo unspecified), for which the Percent Effect in assay [1] is -8.8%; in [2] it was -32.4%; in assay [3], 1.68%; in assay [4], -1.76%; in the assay with Trypanosoma cruzi, -0.195%; in assay [5] it was 5.42%. Further, the Percent Effect was 6.85% in [6]; 5.46% in the assay filed under Homo sapiens; 7.92% in assay [7]; 13.4% in assay [8]; -5.77% in [9].

For the compound `COc1ccc(CNC2CCN(CCc3ccncc3)CC2)cc1O`, the Percent Effect in [1] was -6.94%; in [2] it was 16.2%; in assay [3], -9.03%; in assay [4], 9.91%; with Trypanosoma cruzi, 5.27%; in assay [5], 26.7%. Besides, the Percent Effect in assay [6] is 10.6%; in the assay filed under Homo sapiens it was -0.697%; in assay [7] it was -6.93%; in assay [8], 8.54%; in assay [9], -9.05%.

On to `COc1ccc2cc(C3CN(C(=O)C4CCOCC4)CCO3)ccc2c1` (stereo unspecified), for which the Percent Effect in assay [1] was -3.12%; in [2], 2.7%; in assay [3] it was 1.82%; in assay [4], 0.48%; with Trypanosoma cruzi, 1.93%; in [5], 2.38%. The Percent Effect in assay [6] is 9.31%; in the assay listed under Homo sapiens, -4.85%; in [7] it was 4.76%; in assay [8] it was 12.2%; in [9], -2.89%.

`CC(Cn1ccnc1)NC(=O)NCCNC(=O)C(C)C` (stereo unspecified): the Percent Effect in [1] is 2.77%; in assay [2], 23.7%; in assay [3] it was -2.17%; in assay [4] it was -3.21%; in the assay on Trypanosoma cruzi it was 0.94%; in [5], -4.6%. In addition, the Percent Effect was 15.4% in assay [6]; 31.2% in the assay listed under Homo sapiens; 3.43% in [7]; 19.5% in assay [8]; -9.78% in assay [9].

Consider `Cn1ccc(C(=O)N2CCC(Cc3cccc4cccnc34)C2)n1` (stereo unspecified), for which the Percent Effect in assay [1] was -2.61%; in assay [2], 9.46%; in [3], 13.5%; in assay [4] it was 3.85%; in the assay on Trypanosoma cruzi, -5.73%; in assay [5], -2.09%. For the same compound, the Percent Effect in [6] stood at 4.68%; in the assay filed under Homo sapiens it was 16.3%; in assay [7] it was 5.38%; in assay [8], 6.49%; in assay [9] it was 0.402%.
